# The list is not random: actives were taken first. Their share in the collection is about 7.5%.
# SMN2 splice up = SMN2 splice variant enhancement. HEK293 SMN2-luciferase splicing reporter, luminescence, 30-36 h. Potency, µM (doses to about 46.1 µM), for inactives: at the highest dose activity change, positive = activation, hits mostly activators. 210,000 compounds, 2.8% hits. AID 1458; further: % of control where 0% means no effect; nearly all actives have a fitted effect of over 55% in size
#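 HEK293 cells carry an SMN2 minigene-luciferase reporter in which exon 7 inclusion puts luciferase in frame. Cells were seeded at 2000 cells/well, attached for 10-12 hours, then exposed to compounds for 30-36 hours at 37C before ONE-Glo luminescence.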
# FLuc modulator = firefly luciferase modulation, counter-screen for miR-21 project; P08659; purified FLuc, Km substrates, luminescence inhibition; Potency, µM (highest dose often 57.5 µM), for inactives: at the top dose activity change, negative = inhibition, usual class: inhibitors; 360,000 compounds, 6.9% hits; AID 588342;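 further: plate controls were vehicle for no effect and reference inhibitor for full effect; nearly all actives have a fitted effect of over 55% in size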
# Target sequence (P08659 whole entry, looked up): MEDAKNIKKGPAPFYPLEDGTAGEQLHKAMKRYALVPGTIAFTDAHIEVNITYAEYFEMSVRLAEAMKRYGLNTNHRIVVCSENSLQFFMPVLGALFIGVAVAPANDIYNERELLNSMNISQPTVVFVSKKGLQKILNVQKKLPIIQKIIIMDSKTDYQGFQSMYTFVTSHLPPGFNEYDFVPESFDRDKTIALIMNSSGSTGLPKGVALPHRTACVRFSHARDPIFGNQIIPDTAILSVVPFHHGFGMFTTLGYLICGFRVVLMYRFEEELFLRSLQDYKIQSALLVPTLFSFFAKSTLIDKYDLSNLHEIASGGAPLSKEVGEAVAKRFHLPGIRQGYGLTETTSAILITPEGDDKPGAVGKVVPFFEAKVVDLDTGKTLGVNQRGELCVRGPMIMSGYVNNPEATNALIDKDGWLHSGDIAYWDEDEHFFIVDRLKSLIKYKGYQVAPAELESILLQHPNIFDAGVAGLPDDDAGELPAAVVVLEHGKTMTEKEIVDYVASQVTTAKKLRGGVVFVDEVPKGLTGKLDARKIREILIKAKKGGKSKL
#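 Purified P. pyralis luciferase, 10 nM final, with Km-level 10 uM D-luciferin and 10 uM ATP in 50 mM Tris acetate pH 7.5, 10 mM Mg acetate, 0.01% Tween-20, 0.05% BSA; 6-point qHTS titration about 60 µM downward; luminescence read.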
# KinaseGlo FLuc = counter-screen: inhibitors of Kinase-Glo firefly luciferase | Potency, µM (series often up to 38.3 µM), inactives show top-dose activity change, negative = inhibition, usual class: inhibitors | AID 1379 | 200,000 compounds, 0.28% hits | Q27757 | Kinase-Glo luciferase, ATP luminescence, 8 min; further: on the % scale 0 is the no-effect control and ±100 the full control effect; nearly all actives have a fitted effect of over 60% in size
#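 Compound is pinned into ATP-containing buffer (10 uM ATP, imidazole pH 7.2, 7 mM MgCl2). Kinase-Glo luciferase reagent is then added. Light output is recorded following an 8-min room-temperature incubation.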
# ELG1 genotoxic = inducers of genotoxicity in HEK293T ELG1-luciferase cells | HEK293T ELG1-luciferase reporter, luminescence, 16 h | Potency, µM (series often up to 46 µM), for inactives: at the highest dose activity change, positive = activation, actives largely listed as activators | 330,000 compounds, 1.3% hits | AID 504466; further: % of control where 0% means no effect; nearly all actives have a fitted effect of over 60% in size
#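 Quantitative HTS format in 1536-well plates. HEK293T ELG1-luciferase reporter cells receive test compound and are incubated 16 hr at 37 °C, 5% CO2; ONE-Glo added, 30 min room temperature, then luminescence read.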
# Rab9 prom act = activators of Rab9 promoter. Huh7 Rab9 promoter-luciferase reporter, luminescence, 24 h. Potency, µM (titrated, usually from 9.22 µM), without a hit: at the highest dose activation, negative = inhibition, hits mostly activators. AID 485297. 320,000 compounds, 2.8% hits; further: % of control where 0% means no effect; nearly all actives have a fitted effect of over 60% in size
#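 Luciferase signal after 10 min detection reagent at ambient indicates Rab9 promoter upregulation; stably transfected Huh7 cells were treated 24 h with compound in DMSO at 37 °C, 5% CO2.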
# NPC1 promoter act = activators of NPC1 promoter. AID 485313. Huh7 NPC1 promoter luciferase reporter, 24 h. Potency, µM (top dose mostly 9.22 µM), without a hit: at the highest dose activation, usual class: activators. 320,000 compounds, 2.4% hits; further: % of control where 0% means no effect; nearly all actives have a fitted effect of over 60% in size
#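 Readout is luciferase luminescence, reflecting NPC1 promoter activation in stably transfected Huh7 cells after 24 h compound exposure at 37 °C in reduced-serum medium with 10% FBS.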
# Numbers without * were called inactive; ? = inconclusive; · = no result given; [ ] = another dose, or the depositor's remark. The call rests on the fitted dose curve; in most records, active means well fitted curve in the direction sought with a large enough effect; inconclusive means small, poorly fitted or top-dose-only effect, or another doubt; inactive means no such curve, though single readings can be large; an effect the other way counts as inactive or inconclusive. Potency means the concentration at half of the fitted maximal effect.
SMILES,SMN2 splice up,FLuc modulator,KinaseGlo FLuc,ELG1 genotoxic,Rab9 prom act,NPC1 promoter act
CCOCC(=O)Nc1ccc(-c2cn3c(C)csc3n2)cc1,·,17µM*,·,·,·,·
O=C(CSc1nnc(-c2ccc(O)cc2)o1)Nc1cccc(O)c1,·,?,·,?,-1%,13%
COc1cccc(CS(=O)(=O)c2nnnn2-c2ccc(F)cc2Br)c1,1%,·,0%,·,·,·
CCC(=O)Nc1ccc(C(=O)Nc2ccc(Br)cc2F)cc1,·,7%,1%,5%,26%,20%
COc1ccc(C2C(=O)N(C3CCCCCC3)CC(=O)N2Cc2ccccc2)cc1 (stereo not given),·,-3%,·,·,·,·
COc1cccc(CC(=O)Nc2ccc3nc(N4CCC(C)CC4)cc(C)c3c2)c1,-18%,-13%,·,·,·,·
COc1ccc(N2C(=O)c3ccccc3C2=O)cc1,11%,?,-5%,5%,0%,0%
COc1ccc(NC(=O)c2ccc(COc3ccccc3)o2)cc1,-22%,24µM*,-16%,-1%,-1%,-2%
Cc1cc(=O)[nH]c2ccc(S(=O)(=O)Nc3ccc(O)cc3)cc12,·,-2%,·,15%,0%,0%
COc1cc(CNc2ccc(NC(C)=O)cc2)ccc1OCc1ccccc1C,15%,15µM*,2%,?,?,13%
COc1ccc(-n2c(=S)[nH]c3sc(-c4ccccc4)cc3c2=O)c(OC)c1,·,27µM*,·,-1%,1%,-6%
COc1ccc(CCNC(=O)CCOc2ccc(C)cc2)cc1OC,·,5%,·,3%,0%,-8%
Cc1ccsc1/C=C1\CCC(C2CCCC2)C1=O (stereo not given),·,2.1µM*,-18%,?,3.5µM*,2.8µM*
Cc1ccc(NC(=O)CSc2nnc(CNC(=O)c3ccco3)o2)cc1Cl,·,-2%,·,0%[9.26 µM],1%,-6%
COc1ccccc1CNC(=O)c1ccc(Br)o1,-25%,-5%,3%[39.9 µM],3%,-11%,-2%
Cc1cc(C)n(CCc2nc3c4ccccc4nc(SCc4ccc(F)cc4)n3n2)n1,·,-3%,·,·,·,·
COc1cc(N)c(Cl)cc1C(=O)OCC(=O)N1CCCC1,·,4%,·,3%,0%,7%
COc1ccc(CNc2ccc(C(=O)O)cc2)cc1,1%,7.6µM*,2%,4%,23%,25%
O=C(/C=C/c1ccco1)Nc1cccc(NC(=O)/C=C/c2ccco2)n1,?,1.7µM*,0%,-3%,3.2µM*,?
CC1(C)Oc2ccc(C#N)cc2[C@@H](OC2=CC(=O)CC2)[C@@H]1O,2%,·,·,·,·,·
O=C(NC1CCCCCC1)c1ccc2c(=O)n3c(nc2c1)CCCCC3,13µM*,8.5µM*,-7%,3.5µM*,2µM*,2.8µM*
CCCC1CCc2c(sc(NC(=O)c3cccs3)c2C(N)=O)C1 (stereo not given),4%,3.4µM*,-1%,5%,?,?
Cc1cccc(N2CCN(C(=O)[C@H](C)N3C(=O)C4CC=CCC4C3=O)CC2)c1C (stereo not given in full),·,·,·,-3%,·,·
Cc1ccc(S(=O)(=O)N2CCc3ccccc3C2)cc1C,·,2%,·,-1%,-9%,0%
COc1ccc2c(c1)CC/C(=C/c1ccccn1)C2=O,·,5.4µM*,·,15%,?,?
SMILES,SMN2 splice up,FLuc modulator,KinaseGlo FLuc,ELG1 genotoxic,Rab9 prom act,NPC1 promoter act
Cn1c(N=Nc2ccccc2)nc2ccccc21,0.63µM*,0.48µM*,0.89µM*,1.2µM*,0.4µM*,0.71µM*
O=C(NC12CC3CC(CC(C3)C1)C2)c1cccc(OC(F)F)c1,·,15µM*,·,0%,2%[1.84 µM],25%
N#C/C(=C\c1ccc(F)c(Br)c1)C(=O)NC1CC1,·,?,·,10µM*,4µM*,3.2µM*
O=C1C2C3C=CC(C4CC34)C2C(=O)N1/N=C/c1ccc(-c2ccc(F)cc2[N+](=O)[O-])o1 (stereo not given),0%,13µM*,1%,-2%,-2%,6%
Cc1nnc(N2CCCC(C(=O)NCCc3ccccc3)C2)c2nn(-c3ccccc3)c(C)c12 (stereo not given),·,-16%,·,·,·,·
CCCc1cc2c(=O)c(-c3ccccn3)c(C)oc2cc1O,0%,?,-3%,11%,3%,13%
CCc1nnc(NC(=O)CSc2nc3c(cc2C#N)CCCC3)s1,5.6µM*,0.85µM*,4%,?,0.5µM*,0.89µM*
Cc1nonc1-c1csc(N)n1,3%,-1%,-3%,4%,2%,2%
COc1cc(NC(=O)c2cc3ccccc3cc2O)c(OC)cc1Cl,·,9.5µM*,·,-6%,-7%,?
Cc1ccc(C(=O)Oc2oc(-c3ccccc3)nc2C=Nc2ccc(N(C)C)cc2)cc1,8.9µM*,13µM*,1%,?,?,?
CCc1ccc(C(=O)COC(=O)CNC(=O)CNC(=O)Cc2ccccc2)cc1,-7%,?,-2%,-1%,-2%,1%
Cc1cccc(N(O)C(=O)Nc2cccc(Cl)c2)c1,·,17µM*,·,?,28%,24%
CCOC(=O)c1ccc(NC(=O)c2c(N3CCCC3=O)c3cc(OC)ccc3n2C)cc1,·,-8%,·,·,·,·
Cc1cccc(N(CC(=O)Nc2ccccc2C(F)(F)F)S(=O)(=O)c2ccccc2)c1C,-18%,-9%,·,·,·,·
CCOc1ccc(NC(=O)N(Cc2c[nH]c3ccccc23)C2CCCCCC2)cc1,6%,-1%,·,·,·,·
CCOc1ccc(N=C/C=C/c2ccccc2)c(O)c1,·,8.5µM*,·,?,?,?
Cc1ccc2nc(-c3cccc(S(=O)(=O)N4CCCC4)c3)cn2c1,·,6.7µM*,·,7%,0%,-1%
O=C(c1ccccc1)c1cc(F)c(N2CCOCC2)cc1Cl,-10%,?,-1%,-6%,0%,0%
O=C(O)/C=C/C(O)c1ccc(Cl)cc1 (stereo not given),-8%,27µM*,-5%,-4%,4%[46.1 µM],4%[46.1 µM]
Cn1c(=O)c2c(nc(NN=C3CCCCC3)n2C)n(C)c1=O,-49%,?,11µM*,0%,-2%,3%
Cn1ccc(NC(=O)c2ccc(Cl)cc2Cl)n1,·,11µM*,·,?,2.5µM*,4µM*
O=C(Nc1ccc(Cl)cc1-c1nc2ccccc2s1)c1ccco1,·,-10%,·,0%,-4%,9%
Cc1cc(C(=O)CSc2nnnn2C)c(C)n1Cc1ccco1,·,13µM*,·,?,2.8µM*,2.8µM*
Cc1ccc(NC(=O)c2ccccc2C(=O)O)cc1C,-5%[9.22 µM],·,-5%[7.66 µM],·,·,·

# Compound activity as filed in PubChem BioAssay.
